Assay results from paper PMC7862700, “An all-to-all approach to the identification of sequence-specific readers for epigenetic DNA modifications on cytosine”.

Assays:
Assay in all cases: DAPPL (digital affinity profiling via proximity ligation, sequencing); 10 mM Tris-HCl pH 7.5, 50 mM NaCl, 1 mM DTT, 4% glycerol, room temperature, 30 min; GST-TFs on glutathione beads, 16-mer random dsDNA library, 0.1% formaldehyde crosslink after washing; high values mean tight binding
FEV = target: T1, FEV (Homo sapiens, UniProt Q99581 1-238); settings: protein: recombinant; tags: N-terminal GST; dsDNA, one strand shown
T1 sequence: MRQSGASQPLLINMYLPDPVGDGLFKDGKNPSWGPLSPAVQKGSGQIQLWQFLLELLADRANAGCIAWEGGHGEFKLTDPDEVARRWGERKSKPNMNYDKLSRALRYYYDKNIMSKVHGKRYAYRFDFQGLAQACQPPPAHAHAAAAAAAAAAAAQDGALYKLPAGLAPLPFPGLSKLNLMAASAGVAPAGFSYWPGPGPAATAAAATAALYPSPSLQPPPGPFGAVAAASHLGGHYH
How it was run: (§1)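 Binding signal is each hexamer's read frequency for a factor divided by its frequency in the tag-only sample. The factors were GST-fused human transcription factors from yeast, captured on glutathione beads, DNA-barcoded and pooled with that sample. Pools were incubated with 200 nmole of a random double-stranded 16-mer DNA library in Tris/NaCl/DTT/glycerol buffer at room temperature for 30 min, then washed, crosslinked with 0.1% formaldehyde, proximity-ligated with BsaI/T4 ligase (1 h, 37 °C), PCR-amplified and sequenced on an Illumina NextSeq500.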

ETV5 = ETV5 (Homo sapiens, UniProt P41161 1-510); settings: protein: recombinant; tags: N-terminal GST; dsDNA, one strand shown
Sequence of ETV5 (P41161 whole entry): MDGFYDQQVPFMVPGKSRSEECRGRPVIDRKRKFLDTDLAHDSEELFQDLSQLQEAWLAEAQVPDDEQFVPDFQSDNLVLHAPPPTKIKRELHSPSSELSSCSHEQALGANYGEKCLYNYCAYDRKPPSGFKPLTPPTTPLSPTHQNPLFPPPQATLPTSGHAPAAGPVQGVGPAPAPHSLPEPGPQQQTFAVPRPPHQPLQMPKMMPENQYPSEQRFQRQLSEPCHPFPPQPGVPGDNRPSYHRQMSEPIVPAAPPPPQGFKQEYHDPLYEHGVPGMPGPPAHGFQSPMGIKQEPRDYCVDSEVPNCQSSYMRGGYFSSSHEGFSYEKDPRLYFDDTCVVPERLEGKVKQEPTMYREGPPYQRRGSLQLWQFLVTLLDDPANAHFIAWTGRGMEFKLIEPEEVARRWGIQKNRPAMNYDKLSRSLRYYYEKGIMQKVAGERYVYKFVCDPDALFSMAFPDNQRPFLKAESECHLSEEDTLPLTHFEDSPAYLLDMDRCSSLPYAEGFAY
How it was run: as §1

HSF1 = HSF1 (Homo sapiens, UniProt Q00613 1-529); settings: protein: recombinant; tags: N-terminal GST; chain copies: 3; dsDNA, one strand shown
Sequence of HSF1 (Q00613 whole entry): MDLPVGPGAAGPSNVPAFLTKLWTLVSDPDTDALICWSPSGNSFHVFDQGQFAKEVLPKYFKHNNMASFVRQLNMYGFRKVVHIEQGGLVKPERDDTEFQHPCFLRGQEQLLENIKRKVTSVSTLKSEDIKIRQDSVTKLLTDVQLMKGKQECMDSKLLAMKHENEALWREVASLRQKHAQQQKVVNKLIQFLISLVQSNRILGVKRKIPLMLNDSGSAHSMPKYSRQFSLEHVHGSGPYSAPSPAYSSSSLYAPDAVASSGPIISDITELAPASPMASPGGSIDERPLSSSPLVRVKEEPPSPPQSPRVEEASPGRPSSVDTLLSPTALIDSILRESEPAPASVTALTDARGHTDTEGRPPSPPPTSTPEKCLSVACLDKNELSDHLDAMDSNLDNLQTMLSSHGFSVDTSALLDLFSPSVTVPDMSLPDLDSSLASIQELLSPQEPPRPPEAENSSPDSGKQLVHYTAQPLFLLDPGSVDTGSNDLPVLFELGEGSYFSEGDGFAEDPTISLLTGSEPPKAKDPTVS
How it was run: as §1

SPIC = target: T2, SPIC (Homo sapiens, UniProt Q8N5J4 1-248); settings: protein: recombinant; tags: N-terminal GST; dsDNA, one strand shown
T2 sequence: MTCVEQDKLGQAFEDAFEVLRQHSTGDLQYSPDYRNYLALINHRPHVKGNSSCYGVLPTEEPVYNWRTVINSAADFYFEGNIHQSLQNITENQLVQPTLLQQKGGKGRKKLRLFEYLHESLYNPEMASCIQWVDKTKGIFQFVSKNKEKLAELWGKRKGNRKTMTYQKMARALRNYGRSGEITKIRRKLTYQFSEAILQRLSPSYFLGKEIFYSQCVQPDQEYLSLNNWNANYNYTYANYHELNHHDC
How it was run: as §1

ELF4 = ELF4 (Homo sapiens, UniProt Q99607 1-663); settings: protein: recombinant; tags: N-terminal GST; dsDNA, one strand shown
Sequence of ELF4 (Q99607 whole entry): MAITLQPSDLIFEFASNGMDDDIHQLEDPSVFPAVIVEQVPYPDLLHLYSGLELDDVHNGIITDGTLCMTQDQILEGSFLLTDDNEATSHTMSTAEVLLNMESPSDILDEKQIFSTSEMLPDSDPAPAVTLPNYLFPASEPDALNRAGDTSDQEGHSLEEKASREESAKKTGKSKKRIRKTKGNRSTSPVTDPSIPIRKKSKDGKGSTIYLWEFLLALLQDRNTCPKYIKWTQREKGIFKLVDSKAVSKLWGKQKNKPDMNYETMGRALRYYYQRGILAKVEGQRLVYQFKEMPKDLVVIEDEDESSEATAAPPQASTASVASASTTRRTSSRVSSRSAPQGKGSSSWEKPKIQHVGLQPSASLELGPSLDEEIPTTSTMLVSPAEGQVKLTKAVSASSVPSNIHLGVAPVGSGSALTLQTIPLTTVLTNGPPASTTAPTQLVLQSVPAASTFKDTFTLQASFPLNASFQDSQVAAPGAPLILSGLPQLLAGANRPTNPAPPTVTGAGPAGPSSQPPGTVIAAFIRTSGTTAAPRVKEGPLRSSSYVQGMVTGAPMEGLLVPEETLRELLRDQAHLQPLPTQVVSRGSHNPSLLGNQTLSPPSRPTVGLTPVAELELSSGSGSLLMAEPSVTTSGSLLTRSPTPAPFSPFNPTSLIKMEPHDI
How it was run: as §1

ELK4 = target: T3, ELK4 (Homo sapiens, UniProt P28324-2 1-405); settings: protein: recombinant; tags: N-terminal GST; dsDNA, one strand shown
T3 sequence: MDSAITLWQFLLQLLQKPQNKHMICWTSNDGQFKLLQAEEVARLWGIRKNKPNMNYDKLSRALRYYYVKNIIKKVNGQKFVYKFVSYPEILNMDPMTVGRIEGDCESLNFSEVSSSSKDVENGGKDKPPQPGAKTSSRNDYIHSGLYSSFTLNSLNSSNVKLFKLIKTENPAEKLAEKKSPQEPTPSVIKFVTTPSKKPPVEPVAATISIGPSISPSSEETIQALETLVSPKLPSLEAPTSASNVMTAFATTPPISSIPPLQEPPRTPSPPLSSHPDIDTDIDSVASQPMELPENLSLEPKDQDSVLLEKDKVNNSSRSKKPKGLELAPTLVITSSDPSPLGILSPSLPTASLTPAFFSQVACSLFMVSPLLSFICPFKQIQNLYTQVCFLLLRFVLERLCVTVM
How it was run: as §1

ETV2 = target: T4, ETV2 (Homo sapiens, UniProt O00321 1-342); settings: protein: recombinant; tags: N-terminal GST; dsDNA, one strand shown
T4 sequence: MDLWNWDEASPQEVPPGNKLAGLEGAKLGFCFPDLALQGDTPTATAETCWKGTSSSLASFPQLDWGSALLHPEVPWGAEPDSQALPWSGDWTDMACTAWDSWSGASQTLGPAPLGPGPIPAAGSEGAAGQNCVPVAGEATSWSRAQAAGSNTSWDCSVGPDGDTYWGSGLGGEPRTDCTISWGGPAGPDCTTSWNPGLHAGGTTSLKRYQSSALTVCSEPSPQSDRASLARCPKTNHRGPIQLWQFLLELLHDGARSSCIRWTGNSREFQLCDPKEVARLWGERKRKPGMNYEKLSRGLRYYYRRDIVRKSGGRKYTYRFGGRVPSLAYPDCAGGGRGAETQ
How it was run: as §1

ELF3 = target: T5, ELF3 (Homo sapiens, UniProt P78545 1-371); settings: protein: recombinant; tags: N-terminal GST; dsDNA, one strand shown
T5 sequence: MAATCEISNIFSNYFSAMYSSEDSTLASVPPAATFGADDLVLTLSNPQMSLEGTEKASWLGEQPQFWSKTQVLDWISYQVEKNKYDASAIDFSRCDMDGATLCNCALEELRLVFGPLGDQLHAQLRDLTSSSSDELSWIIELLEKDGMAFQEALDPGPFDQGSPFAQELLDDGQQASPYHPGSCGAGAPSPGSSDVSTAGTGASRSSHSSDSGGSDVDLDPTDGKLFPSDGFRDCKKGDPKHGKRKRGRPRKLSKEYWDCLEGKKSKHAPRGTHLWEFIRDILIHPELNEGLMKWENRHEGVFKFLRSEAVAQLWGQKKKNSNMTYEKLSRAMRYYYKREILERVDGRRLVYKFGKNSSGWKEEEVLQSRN
How it was run: as §1

CRX = CRX (Homo sapiens, UniProt O43186 1-299); settings: protein: recombinant; tags: N-terminal GST; dsDNA, one strand shown
Sequence of CRX (O43186 whole entry): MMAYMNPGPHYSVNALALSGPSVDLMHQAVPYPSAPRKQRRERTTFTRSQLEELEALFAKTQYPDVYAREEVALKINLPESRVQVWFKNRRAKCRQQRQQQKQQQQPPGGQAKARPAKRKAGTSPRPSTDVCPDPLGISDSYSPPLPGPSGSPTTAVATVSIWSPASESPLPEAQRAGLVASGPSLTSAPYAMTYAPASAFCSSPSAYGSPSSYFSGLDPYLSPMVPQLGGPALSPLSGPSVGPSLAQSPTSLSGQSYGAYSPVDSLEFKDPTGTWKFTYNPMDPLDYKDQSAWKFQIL
How it was run: as §1

ETV1 = ETV1 (Homo sapiens, UniProt P50549 1-477); settings: protein: recombinant; tags: N-terminal GST; dsDNA, one strand shown
Sequence of ETV1 (P50549 whole entry): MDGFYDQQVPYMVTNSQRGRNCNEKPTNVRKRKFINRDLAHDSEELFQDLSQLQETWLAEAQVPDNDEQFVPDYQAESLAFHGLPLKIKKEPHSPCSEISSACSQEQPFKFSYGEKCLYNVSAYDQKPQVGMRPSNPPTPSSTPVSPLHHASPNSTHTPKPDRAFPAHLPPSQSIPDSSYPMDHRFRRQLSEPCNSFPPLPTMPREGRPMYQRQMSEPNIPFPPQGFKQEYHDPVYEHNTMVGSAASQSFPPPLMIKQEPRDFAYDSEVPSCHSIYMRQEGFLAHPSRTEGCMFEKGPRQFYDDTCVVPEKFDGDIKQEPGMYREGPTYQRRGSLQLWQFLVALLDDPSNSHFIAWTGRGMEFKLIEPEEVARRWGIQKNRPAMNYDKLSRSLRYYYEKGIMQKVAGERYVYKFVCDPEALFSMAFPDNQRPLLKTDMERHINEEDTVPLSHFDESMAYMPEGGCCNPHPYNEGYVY
How it was run: as §1

ERF = target: T6, ERF (Homo sapiens, UniProt P50548 1-548); settings: protein: recombinant; tags: N-terminal GST; dsDNA, one strand shown
T6 sequence: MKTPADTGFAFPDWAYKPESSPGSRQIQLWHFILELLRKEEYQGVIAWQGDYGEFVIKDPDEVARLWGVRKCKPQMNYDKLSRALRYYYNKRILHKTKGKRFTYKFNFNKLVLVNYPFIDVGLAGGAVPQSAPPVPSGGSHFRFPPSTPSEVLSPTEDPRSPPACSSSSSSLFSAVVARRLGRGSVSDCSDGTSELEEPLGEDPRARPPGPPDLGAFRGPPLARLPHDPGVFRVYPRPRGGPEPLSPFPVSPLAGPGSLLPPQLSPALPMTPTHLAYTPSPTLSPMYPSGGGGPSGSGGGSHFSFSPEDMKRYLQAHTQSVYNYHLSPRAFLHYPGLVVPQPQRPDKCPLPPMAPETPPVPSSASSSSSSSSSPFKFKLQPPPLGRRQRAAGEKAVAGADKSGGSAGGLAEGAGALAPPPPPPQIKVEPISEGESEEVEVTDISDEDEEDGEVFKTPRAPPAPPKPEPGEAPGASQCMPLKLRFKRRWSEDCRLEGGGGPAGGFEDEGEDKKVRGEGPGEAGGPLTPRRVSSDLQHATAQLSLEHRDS
How it was run: as §1

ETV3L = target: T7, ETV3L (Homo sapiens, UniProt Q6ZN32 1-361); settings: protein: recombinant; tags: N-terminal GST; dsDNA, one strand shown
T7 sequence: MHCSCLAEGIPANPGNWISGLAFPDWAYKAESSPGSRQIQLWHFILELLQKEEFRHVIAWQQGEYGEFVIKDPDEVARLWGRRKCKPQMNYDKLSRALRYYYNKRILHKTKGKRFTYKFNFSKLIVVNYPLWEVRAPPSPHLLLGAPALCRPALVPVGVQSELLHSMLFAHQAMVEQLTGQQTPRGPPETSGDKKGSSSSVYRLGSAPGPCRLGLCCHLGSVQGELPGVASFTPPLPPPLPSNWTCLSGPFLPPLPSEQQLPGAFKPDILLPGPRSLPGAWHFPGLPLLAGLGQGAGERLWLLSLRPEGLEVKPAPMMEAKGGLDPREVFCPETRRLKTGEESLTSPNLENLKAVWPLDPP
How it was run: as §1

ETS2 = target: T8, ETS2 (Homo sapiens, UniProt P15036 1-469); settings: protein: recombinant; tags: N-terminal GST; dsDNA, one strand shown
T8 sequence: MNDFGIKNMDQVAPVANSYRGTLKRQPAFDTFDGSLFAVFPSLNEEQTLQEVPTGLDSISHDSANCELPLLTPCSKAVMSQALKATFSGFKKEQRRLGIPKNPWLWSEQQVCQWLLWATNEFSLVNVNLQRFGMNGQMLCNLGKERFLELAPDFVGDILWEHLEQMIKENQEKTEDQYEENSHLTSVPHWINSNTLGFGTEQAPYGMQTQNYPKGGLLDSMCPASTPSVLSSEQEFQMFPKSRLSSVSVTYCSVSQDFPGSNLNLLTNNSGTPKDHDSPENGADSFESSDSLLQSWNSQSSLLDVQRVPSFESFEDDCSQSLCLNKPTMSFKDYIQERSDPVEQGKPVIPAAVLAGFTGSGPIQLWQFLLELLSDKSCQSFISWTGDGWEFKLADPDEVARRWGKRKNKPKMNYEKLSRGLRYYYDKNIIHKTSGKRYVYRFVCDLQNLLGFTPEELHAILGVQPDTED
How it was run: as §1

SPDEF = target: T9, SPDEF (Homo sapiens, UniProt O95238 1-335); settings: protein: recombinant; tags: N-terminal GST; dsDNA, one strand shown
T9 sequence: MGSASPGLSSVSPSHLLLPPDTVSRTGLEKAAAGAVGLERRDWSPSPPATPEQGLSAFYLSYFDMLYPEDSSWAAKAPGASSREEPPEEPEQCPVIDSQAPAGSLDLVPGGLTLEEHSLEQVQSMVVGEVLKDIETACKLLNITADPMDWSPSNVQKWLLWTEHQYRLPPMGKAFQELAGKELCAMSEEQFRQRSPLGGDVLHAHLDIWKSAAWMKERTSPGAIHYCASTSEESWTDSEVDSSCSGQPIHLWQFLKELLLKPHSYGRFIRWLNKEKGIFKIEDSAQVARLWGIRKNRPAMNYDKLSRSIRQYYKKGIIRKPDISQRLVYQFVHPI
How it was run: as §1

ETV7 = target: T10, ETV7 (Homo sapiens, UniProt Q9Y603 1-341); settings: protein: recombinant; tags: N-terminal GST; dsDNA, one strand shown
T10 sequence: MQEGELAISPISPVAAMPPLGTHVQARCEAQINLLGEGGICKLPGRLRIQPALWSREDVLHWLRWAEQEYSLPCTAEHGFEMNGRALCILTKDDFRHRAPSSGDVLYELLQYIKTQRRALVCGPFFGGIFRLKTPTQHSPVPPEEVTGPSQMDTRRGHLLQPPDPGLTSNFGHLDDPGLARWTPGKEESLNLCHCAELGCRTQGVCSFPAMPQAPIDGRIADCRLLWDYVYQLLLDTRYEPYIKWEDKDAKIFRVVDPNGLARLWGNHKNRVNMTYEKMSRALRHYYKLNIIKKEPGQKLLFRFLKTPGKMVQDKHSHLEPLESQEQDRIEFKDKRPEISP
How it was run: as §1

ELF5 = target: T11, ELF5 (Homo sapiens, UniProt Q9UKW6-2 1-255); settings: protein: recombinant; tags: N-terminal GST; dsDNA, one strand shown
T11 sequence: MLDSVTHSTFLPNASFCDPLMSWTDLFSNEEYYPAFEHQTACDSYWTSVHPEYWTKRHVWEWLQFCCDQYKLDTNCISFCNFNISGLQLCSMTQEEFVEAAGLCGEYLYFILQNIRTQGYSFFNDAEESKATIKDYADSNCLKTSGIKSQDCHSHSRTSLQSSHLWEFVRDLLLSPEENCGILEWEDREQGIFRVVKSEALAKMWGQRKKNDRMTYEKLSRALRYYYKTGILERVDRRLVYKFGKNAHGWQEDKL
How it was run: as §1

ETV3 = target: T12, ETV3 (Homo sapiens, UniProt P41162-2 1-143); settings: protein: recombinant; tags: N-terminal GST; dsDNA, one strand shown
T12 sequence: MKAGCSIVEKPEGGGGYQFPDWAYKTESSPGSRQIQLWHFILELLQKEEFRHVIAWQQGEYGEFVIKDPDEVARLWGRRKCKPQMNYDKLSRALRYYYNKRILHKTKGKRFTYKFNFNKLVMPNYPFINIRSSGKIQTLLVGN
How it was run: as §1

ETV6 = ETV6 (Homo sapiens, UniProt P41212 1-452); settings: protein: recombinant; tags: N-terminal GST; dsDNA, one strand shown
Sequence of ETV6 (P41212 whole entry): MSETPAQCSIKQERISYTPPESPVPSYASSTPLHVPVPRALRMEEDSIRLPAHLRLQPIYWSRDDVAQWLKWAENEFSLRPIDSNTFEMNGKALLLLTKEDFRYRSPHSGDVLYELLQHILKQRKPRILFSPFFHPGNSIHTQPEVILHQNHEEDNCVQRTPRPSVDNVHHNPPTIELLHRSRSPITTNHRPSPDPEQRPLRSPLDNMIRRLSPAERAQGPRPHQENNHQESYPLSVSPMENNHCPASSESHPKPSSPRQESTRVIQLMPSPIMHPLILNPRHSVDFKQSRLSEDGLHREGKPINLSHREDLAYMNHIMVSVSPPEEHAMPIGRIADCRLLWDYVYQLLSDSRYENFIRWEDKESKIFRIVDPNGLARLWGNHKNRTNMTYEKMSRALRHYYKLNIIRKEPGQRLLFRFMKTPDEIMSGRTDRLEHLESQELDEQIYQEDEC
How it was run: as §1

## TGGTAA
FEV
  binding signal: 1.15 fold enrichment (6-mer frequency, TF over GST control)
ETV5
  binding signal: 1.23 fold enrichment (6-mer frequency, TF over GST control)
HSF1
  binding signal: 1.45 fold enrichment (6-mer frequency, TF over GST control)
SPIC
  binding signal: 1.09 fold enrichment (6-mer frequency, TF over GST control)
ELF4
  binding signal: 1.23 fold enrichment (6-mer frequency, TF over GST control)
ELK4
  binding signal: 1.39 fold enrichment (6-mer frequency, TF over GST control)
ETV2
  binding signal: 1.3 fold enrichment (6-mer frequency, TF over GST control)
ELF3
  binding signal: 1.15 fold enrichment (6-mer frequency, TF over GST control)
CRX
  binding signal: 1.51 fold enrichment (6-mer frequency, TF over GST control)
ETV1
  binding signal: 1.27 fold enrichment (6-mer frequency, TF over GST control)
ERF
  binding signal: 1.27 fold enrichment (6-mer frequency, TF over GST control)
ETV3L
  binding signal: 1.25 fold enrichment (6-mer frequency, TF over GST control)
ETS2
  binding signal: 1.32 fold enrichment (6-mer frequency, TF over GST control)
SPDEF
  binding signal: 1.19 fold enrichment (6-mer frequency, TF over GST control)
ETV7
  binding signal: 1.4 fold enrichment (6-mer frequency, TF over GST control)
ELF5
  binding signal: 1.23 fold enrichment (6-mer frequency, TF over GST control)
ETV3
  binding signal: 1.15 fold enrichment (6-mer frequency, TF over GST control)
ETV6
  binding signal: 1.25 fold enrichment (6-mer frequency, TF over GST control)
